Source: PubChem BioAssay
Rows were chosen to be rich in hits. Some 4.8% of all compounds tested hit in one or more screens of this group.
D3 antag: blocks the human D3 dopamine receptor; D3R cells, DiscoveRx beta-arrestin luminescence, antagonist mode; hits give low values; max response, negative = inhibition, %; hit rate 2.5% among 360,000; AID 652054; in the data active = max response below about -50%; inconclusive = no clear call, values can overlap the other calls
Target sequence (P35462 whole entry, looked up): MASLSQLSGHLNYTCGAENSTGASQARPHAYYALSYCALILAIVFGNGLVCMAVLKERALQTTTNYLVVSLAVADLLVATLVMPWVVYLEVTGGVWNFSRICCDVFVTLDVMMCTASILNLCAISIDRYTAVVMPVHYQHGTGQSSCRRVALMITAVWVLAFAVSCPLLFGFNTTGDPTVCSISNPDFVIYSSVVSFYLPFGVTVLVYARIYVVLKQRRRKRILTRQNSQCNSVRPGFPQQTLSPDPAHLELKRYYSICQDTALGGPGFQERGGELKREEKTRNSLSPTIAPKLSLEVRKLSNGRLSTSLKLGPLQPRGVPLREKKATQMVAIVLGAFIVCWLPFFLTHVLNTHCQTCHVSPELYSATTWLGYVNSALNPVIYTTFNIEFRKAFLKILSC
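Cells plated overnight at 1500 cells/well, then exposed to library compounds with dopamine controls for 90 minutes at 37 degrees C. DiscoveRx reagent added for 30–60 minutes at room temperature; luminescence read, quantitative HTS format.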
HepG2 viability: HepG2 cytotoxicity, counter-screen for TGF-b inhibitors | AID 588856 | Potency, µM (series often up to 46.1 µM), hits mostly cytotoxic | HepG2 CAGA-GFP viability, ATP luminescence, 18 h | hit rate 0.76% among 410,000
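HepG2 CAGA-GFP cells (1000/well, DMEM with 1% FBS) received compound, then TGF-beta at 500 pg/mL final, and were incubated 18 hours at 37 degrees C. Viability was read by CellTiter-Glo luminescence. Media-only wells were set as complete cell-killing and DMSO as no toxicity.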
ATXN2 expr inh: inhibitors of ATXN2 expression; HEK-293 ATXN2-luciferase reporter, luminescence, 24 h; Potency, µM (titrated, usually from 57 µM), actives largely listed as inhibitors; hit rate 0.72% among 360,000; AID 1745845; also: nearly all actives have a fitted effect of over 55% in size
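qHTS (up to 57 uM final) was run with 24 h compound exposure of reporter cells at 37 °C. Each well was multiplexed: SteadyGlo luminescence measured ATXN2-luciferase expression after a fluorogenic Gly-Phe-AFC viability readout (25 uM final).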
ATXN viability: cell viability loss in ATXN counter-screen; S2 cells (HEK-293 line with an ATXN2-luciferase reporter) viability, CellTiter-Fluor protease fluorescence, 24 h; Potency, µM (titrated, usually from 56.7 µM), usual class: cytotoxic; hit rate 0.49% among 400,000; AID 651635; also: nearly all actives have a fitted effect of over 40% in size
TGFb inhibitor: TGF-b pathway inhibition. HepG2 CAGA-GFP TGF-b/SMAD3 reporter, GFP fluorescence, 18 h; TGF-beta stimulated, 500 pg/mL final. Potency, µM (highest dose often 46.1 µM), actives largely listed as inhibitors. hit rate 1.2% among 410,000. AID 588855; also: nearly all actives have a fitted effect of over 65% in size
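TGF-beta reporter screen: HEPG2 CAGA-GFP, 1% FBS, 500 pg/mL TGF-beta final, 18 h; per-cell GFP summed per well; curves fitted and categorized by class.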
DRD3 agonist: agonists of human D3 dopamine receptor | P35462 | D3R DiscoveRx beta-arrestin cells, luminescence, 90 min | max activation, % | hit rate 0.58% among 410,000 | AID 652048; in the data active = max activation above about 30%
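Cells at 1500/well, incubated overnight, then treated with pinned compounds (dopamine as control) for 90 min at 37 degrees C. DiscoveRx reagent added for 30 - 60 minutes at room temperature; luminescence read.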
Of the large screens only hits and unclear results are named; the others gave an inactive call. Unless noted, calls follow the shape of the dose curve; as a rule, active = well fitted curve in the direction sought with a large enough effect; inconclusive = small, poorly fitted or top-dose-only effect, or another doubt; inactive = no such curve, though single readings can be large; an effect the other way counts as inactive or inconclusive.

CCC1Oc2ccc(C)cc2N(CC(=O)N(Cc2cccnc2)Cc2ccc(C)o2)C1=O (stereo unspecified)	none
CCC(C)NCCOc1cc(C)cc(C)c1C (stereo unspecified)	D3 antag -69.5 (no result: ATXN2 expr inh)
COc1ccc(CN2CCOc3ccc(CN4CCCCC4CO)cc3C2)c(OC)c1 (stereo unspecified)	none (no result: D3 antag, HepG2 viability, ATXN2 expr inh, TGFb inhibitor, DRD3 agonist)
CCCCCCNc1ccc(/C=C/c2ccnc3ccccc23)cc1	TGFb inhibitor inconclusive (no result: D3 antag, ATXN2 expr inh, ATXN viability, DRD3 agonist)
CCOc1ccc(OCC)c(NC(=O)CCc2nc3cccnc3n2-c2ccccc2)c1	none (no result: D3 antag)
CCc1ccc(NC(=S)N(CCN2CCCCC2)Cc2ccco2)cc1	D3 antag -68
CC1CC(C)CN(CCCNC(=O)c2cc3c(s2)-c2ccccc2OC3)C1 (stereo unspecified)	ATXN2 expr inh 25.1µM, ATXN viability inconclusive, TGFb inhibitor inconclusive
Cc1noc(/C=C/c2ccco2)c1S(=O)(=O)N1CCC(C(=O)Nc2ccc(F)c(Cl)c2)CC1	TGFb inhibitor 2.5µM (no result: D3 antag, ATXN2 expr inh, ATXN viability)
COc1cc(OC)c(-c2oc3ccccc3c(=O)c2O)c(OC)c1	ATXN2 expr inh inconclusive, TGFb inhibitor inconclusive
CCC(C)c1ccc(C(C)NC(=S)NCc2ccc(F)cc2)cc1 (stereo unspecified)	ATXN2 expr inh inconclusive, TGFb inhibitor 18µM
COC(=O)c1c(OCc2ccccn2)cc(=O)n2c1CCN(Cc1cccc(C(F)(F)F)c1)CC2	none (no result: D3 antag, HepG2 viability, ATXN2 expr inh, TGFb inhibitor, DRD3 agonist)
CCOC(=O)CNC(=O)c1cc2c(=O)n3cccc(C)c3nc2n1C	none (no result: D3 antag, ATXN2 expr inh, ATXN viability)
C[C@@H]1CCN(C(=O)[C@H](CCCN=C(N)N)NS(=O)(=O)c2cccc3c2NC[C@H](C)C3)[C@@H](C(=O)O)C1	DRD3 agonist 95 (no result: D3 antag, HepG2 viability, TGFb inhibitor)
NC1=NC2(CCCCC2)N=C(Nc2ccc(F)cc2F)N1	none
O=[N+]([O-])c1ccc(/C=N/Nc2nc(NCc3ccccc3)nc(N3CCOCC3)n2)cc1	TGFb inhibitor inconclusive (no result: ATXN2 expr inh)
C[C@]1(O)CC(=O)C=C[C@H]1Nc1ccccc1	D3 antag -51.7, ATXN2 expr inh inconclusive, ATXN viability inconclusive, TGFb inhibitor inconclusive
O=C1C2C3C=CC(CC3)C2C(=O)N1/N=C/c1c(O)ccc2ccccc12 (stereo unspecified)	none (no result: ATXN2 expr inh)
Cc1c(Cl)ccc2c1NC(=O)[C@]21N[C@@H](Cc2ccccc2)[C@H]2C(=O)N(c3ccc(F)cc3)C(=O)[C@H]21	ATXN viability inconclusive, TGFb inhibitor 10µM
O=C(CSc1nnc(-c2ccco2)c(-c2ccco2)n1)Nc1ccccc1	none
CCOC(=O)CC(NC(=O)CCc1c(C)nc2c(c1C)c(=O)n(C)c(=O)n2C)c1ccc(OCC)c(OC)c1 (stereo unspecified)	none (no result: D3 antag)
O=C1C2C3C=CC(CC3)C2C(=O)N1/N=C/c1ccccc1O (stereo unspecified)	D3 antag -65
CCOC(=O)C(=O)/C(C#N)=C/Nc1ccccc1	D3 antag -57
O=C1[C@@H]2C(Cc3ccc(O)cc3)NC3(C(=O)Nc4ccc(F)cc43)[C@@H]2C(=O)N1c1ccccc1 (stereo partly specified)	none
CC(=O)c1ccc(NC(=O)CSc2nccn2Cc2ccc3c(c2)OCO3)cc1	TGFb inhibitor inconclusive (no result: D3 antag, ATXN2 expr inh, ATXN viability)
CSc1nnc(CNS(=O)(=O)c2ccc(F)cc2F)n1-c1ccccc1C	none (no result: D3 antag, HepG2 viability, ATXN2 expr inh, TGFb inhibitor, DRD3 agonist)
CCN1CCN(CCCNC(=O)c2cc3c(s2)-c2ccccc2OC3)CC1	D3 antag inconclusive, ATXN2 expr inh inconclusive, TGFb inhibitor inconclusive
COc1ccc2c(c1)c1c(c(=O)n(Cc3ccccc3)c(=O)n1CC(=O)Nc1ccccc1OC)n2C	none (no result: D3 antag)
COc1cccc(NC(=S)N(CCCN2CCC(C)CC2)Cc2cccs2)c1	D3 antag -84, TGFb inhibitor inconclusive
COc1cccc(NC(=O)NC2CCN(Cc3nnnn3Cc3ccc(F)cc3)CC2)c1	none
C[C@@H]1CN([C@H](C)CO)C(=O)Cc2cc(NS(=O)(=O)c3ccc(Cl)cc3)ccc2O[C@H]1CN(C)Cc1ccc(C(F)(F)F)cc1	ATXN2 expr inh inconclusive, TGFb inhibitor inconclusive, DRD3 agonist 37 (no result: ATXN viability)
O=C(Nc1ccc(Oc2cccnc2)cc1)c1ccc([N+](=O)[O-])cc1	none
COc1ccc(N2C(=O)[C@@H]3C[C@H]2CN3Cc2ccc3nccnc3c2)cc1Cl	none (no result: D3 antag, HepG2 viability, ATXN2 expr inh, TGFb inhibitor, DRD3 agonist)
CCCCNC(=S)Nc1cccc(S(=O)(=O)NC2=NCCC2)c1	HepG2 viability 3.5µM
COC(=O)NC(=S)Nc1ccc(Oc2ccc(Cl)cc2Cl)c(Cl)c1	D3 antag -64.8, ATXN viability inconclusive
Cc1c(C(=O)Nc2ccc(Nc3ccccc3)cc2)cccc1[N+](=O)[O-]	none (no result: ATXN2 expr inh)
OCC1(Cc2ccc(F)cc2F)CCCN(Cc2ccc(Cl)cc2)C1 (stereo unspecified)	D3 antag -83.2, ATXN viability inconclusive, TGFb inhibitor inconclusive (no result: ATXN2 expr inh)
CCc1oc(C(=O)OC)cc1CSC(=N)N	HepG2 viability 15.8µM
Cn1cc(/C=C/c2ccc3ccccc3n2)c2ccccc21	TGFb inhibitor inconclusive (no result: D3 antag, ATXN2 expr inh, ATXN viability, DRD3 agonist)
COc1cccc(OC)c1OCCNCC1CSc2ccccc2O1 (stereo unspecified)	D3 antag -95
O=C1C=C(NCCc2cc(Br)c(O)c(Br)c2)C(=O)c2ncccc21	D3 antag inconclusive, HepG2 viability 7.1µM, ATXN2 expr inh 9.5µM, ATXN viability inconclusive, TGFb inhibitor inconclusive
CC(NC(=O)c1ccc([N+](=O)[O-])o1)C12CC3CC(CC(C3)C1)C2 (stereo unspecified)	TGFb inhibitor 11µM
C=CCSc1nnc(C2CCCN(Cc3ccccc3O)C2)n1C (stereo unspecified)	none (no result: D3 antag, HepG2 viability, ATXN2 expr inh, TGFb inhibitor, DRD3 agonist)
CN(C)CCOC(=O)C12CC3CC(CC(C3)C1)C2	D3 antag inconclusive
Cc1cc(C(=O)N2CCCC(C(=O)c3cc(F)ccc3F)C2)c(C)o1 (stereo unspecified)	D3 antag -56.4
NC1=C(c2ccc([N+](=O)[O-])cc2)C(=O)CO1	none (no result: ATXN2 expr inh)
CCCn1c(SCC(=O)Nc2cc(C)on2)nc2c1c(=O)n(C)c(=O)n2C	D3 antag -51, TGFb inhibitor inconclusive
COc1ccc(C(=O)NCCc2nnc3n2CCN(CC2CC=CCC2)CC3)cc1 (stereo unspecified)	none (no result: D3 antag, HepG2 viability, ATXN2 expr inh, TGFb inhibitor, DRD3 agonist)
COc1ccc2nc3c(cc2c1)Cn1c-3nc2ccccc2c1=O	none (no result: D3 antag, ATXN2 expr inh, ATXN viability, DRD3 agonist)
O=C(CCl)N(Cc1cc(=O)[nH]c2ccccc12)c1ccccc1	ATXN viability inconclusive, TGFb inhibitor 11µM (no result: ATXN2 expr inh)
OCC1(Cc2ccccc2)CCN(Cc2ccc(-c3ccco3)cc2)CC1	D3 antag -85, ATXN2 expr inh inconclusive, TGFb inhibitor inconclusive
Cc1nc2sccn2c1CN1Cc2ccccc2OC(c2ccccc2F)C1 (stereo unspecified)	none (no result: D3 antag, HepG2 viability, ATXN2 expr inh, TGFb inhibitor, DRD3 agonist)
COc1ccc(C2CC(c3ccncc3)=NN2c2ccc(S(N)(=O)=O)cc2)cc1 (stereo unspecified)	none (no result: ATXN viability)
